The campaign covered roughly 400,000 compounds. About 2,100 (0.53%) were called active. Not shown: some 14% with an inconclusive outcome. How the calls were made is not given here. For the sample, actives were picked, then their nearest neighbours and some compounds at random.
Molecular target: Ataxin-2 (Homo sapiens) (UniProt Q99700)
Experiment: qHTS for Inhibitors of ATXN expression.
Assay type: functional

Ataxin-2 (Homo sapiens), sequence (Q99700 whole entry): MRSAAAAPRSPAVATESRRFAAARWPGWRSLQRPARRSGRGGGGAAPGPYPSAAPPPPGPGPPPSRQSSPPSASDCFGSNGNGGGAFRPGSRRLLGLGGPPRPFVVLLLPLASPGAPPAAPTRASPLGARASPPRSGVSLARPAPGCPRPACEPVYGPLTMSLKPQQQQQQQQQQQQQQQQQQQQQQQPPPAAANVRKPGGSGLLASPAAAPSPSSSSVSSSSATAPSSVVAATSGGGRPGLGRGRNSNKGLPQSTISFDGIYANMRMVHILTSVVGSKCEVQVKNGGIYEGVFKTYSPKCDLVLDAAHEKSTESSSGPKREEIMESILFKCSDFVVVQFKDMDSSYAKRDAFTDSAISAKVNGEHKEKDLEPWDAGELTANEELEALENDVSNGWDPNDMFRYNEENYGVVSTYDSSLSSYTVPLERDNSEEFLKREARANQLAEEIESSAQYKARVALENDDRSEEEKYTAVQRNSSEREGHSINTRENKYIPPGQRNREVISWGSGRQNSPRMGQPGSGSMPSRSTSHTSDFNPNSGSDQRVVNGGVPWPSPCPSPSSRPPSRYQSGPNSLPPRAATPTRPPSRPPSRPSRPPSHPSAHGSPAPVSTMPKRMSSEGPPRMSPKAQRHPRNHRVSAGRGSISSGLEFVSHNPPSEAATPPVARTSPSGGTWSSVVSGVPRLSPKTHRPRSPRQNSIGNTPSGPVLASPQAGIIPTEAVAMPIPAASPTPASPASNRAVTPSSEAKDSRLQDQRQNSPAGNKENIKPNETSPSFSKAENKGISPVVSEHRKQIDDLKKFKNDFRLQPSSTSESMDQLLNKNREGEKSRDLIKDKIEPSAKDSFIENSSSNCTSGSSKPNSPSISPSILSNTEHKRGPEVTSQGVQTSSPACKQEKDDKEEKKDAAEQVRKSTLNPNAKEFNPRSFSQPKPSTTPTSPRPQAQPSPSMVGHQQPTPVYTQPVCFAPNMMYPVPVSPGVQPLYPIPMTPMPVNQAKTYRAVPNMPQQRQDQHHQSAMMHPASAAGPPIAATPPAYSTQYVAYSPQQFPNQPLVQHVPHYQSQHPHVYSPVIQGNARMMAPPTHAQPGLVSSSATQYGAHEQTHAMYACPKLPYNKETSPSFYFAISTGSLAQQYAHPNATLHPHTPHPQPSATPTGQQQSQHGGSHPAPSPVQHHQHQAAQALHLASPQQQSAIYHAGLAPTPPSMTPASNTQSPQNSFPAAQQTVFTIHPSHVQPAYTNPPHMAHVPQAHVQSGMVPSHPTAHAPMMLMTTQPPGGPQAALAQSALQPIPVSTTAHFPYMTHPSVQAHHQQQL

Row | SMILES | Potency
1 | O=C(CCl)N1CCN(S(=O)(=O)c2ccc3c(c2)CCC3)CC1 | 8.91 µM (active)
2 | COc1cc2c(cc1OC)CN(Cc1cc(=O)oc3c(C)c(C)ccc13)CC2 | inactive
3 | Cc1cccc(C)c1NC(=O)CN(C)C(=O)c1cccc(NS(=O)(=O)c2ccccc2)c1 | inactive
4 | Cc1ccccc1C1(CC(=O)N2CCCC2c2nccs2)CC(=O)N(C2CCCC2)C1=O (centres undefined) | inactive
5 | COCCCn1c(C(=O)NC2CCCCC2)cc2c(=O)n3cccc(C)c3nc21 | inactive
6 | CCCCCCc1cc2cc(-c3nnc(-c4ccc(C)cc4)o3)c(=O)oc2cc1O | inactive
7 | O=C(CN1CCN(Cc2ccc(F)cc2)CC1)Nc1nc2ccccc2s1 | inactive
8 | O=C(OCC(=O)N1CCCC1=O)C1CCN(S(=O)(=O)c2ccc(Cl)c(C(F)(F)F)c2)CC1 | inactive
9 | COc1ccc(S(=O)(=O)N(CC(=O)NCc2ccccc2)c2ccc(C)cc2)cc1OC | 35.5 µM (active)
10 | O=c1oc2c3c4c(cc2c2c1CCC2)OCCN4CCC3 | inactive
11 | O=C(O)C(=O)/C(=C\c1ccc(Cl)cc1)c1ccc2ccccc2n1 | inactive
12 | COc1cc(/C=C/C(=O)OCC(=O)Nc2ccc(Cl)cn2)ccc1O | inactive
13 | CCOc1cc(/C=N/NC(=O)C(C)Sc2ccccc2)ccc1O (centres undefined) | inactive
14 | COc1cc(/C=C(/C#N)C(=O)NCCCc2ccccc2)ccc1OCC(=O)O | inactive
15 | Clc1cccc(N2CCN(c3ncnc4c3nc3n4CCCCC3)CC2)c1 | 14.1 µM (active)
16 | Oc1ccccc1C1=NN(c2ccccc2)C(c2ccccc2)C1 (centres undefined) | inactive
17 | CCCCCC[n+]1ccccc1C=Cc1ccc(N(C)C)cc1 | 7.94 µM (active)
18 | COc1ccc(-c2csc(/C(C#N)=C/Nc3cc4oc5ccccc5c4cc3OC)n2)cc1 | inactive
19 | Cc1nc(SCc2ccccc2)c2ccsc2n1 | inactive
20 | COc1cc(C2Nc3ccc4ccccc4c3C3=C2C(=O)CC(C)(C)C3)ccc1OCC(=O)O (centres undefined) | inactive
21 | CC(C)CN(CC(C)C)C(=O)c1cc2c(=O)n3ccccc3nc2s1 | inactive
22 | Cc1ccccc1-n1nnnc1SCc1cc(=O)n2ccsc2n1 | inactive
23 | C[C@H]1CN([C@@H](C)CO)S(=O)(=O)c2ccc(Br)cc2O[C@@H]1CN(C)Cc1ccccc1 | 39.8 µM (active)

Row | SMILES | Potency
24 | C[C@H](CO)N1C[C@H](C)[C@@H](CN(C)S(=O)(=O)c2ccc(-c3ccccc3)cc2)OCc2cn(nn2)CCCC1=O | inactive
25 | COCCN(CCOC)Cc1c(O)ccc2c1O/C(=C\c1ccco1)C2=O | inactive
26 | CCc1nnc(NC(=O)c2ccc(S(=O)(=O)N(CCOC)CCOC)cc2)s1 | inactive
27 | CCOC(=O)c1cc2c(=O)n3ccccc3nc2n(CC2CCCO2)/c1=N\C(=O)c1ccc(OC)cc1OC (centres undefined) | inactive
28 | CCN(CC)c1c([N+](=O)[O-])c(=O)n(CC)c2ccccc12 | inactive
29 | COC(=O)c1ccc(NCc2cc(O)ccc2O)cc1O | 39.8 µM (active)
30 | COc1ccccc1[C@@H]1C(c2cccc(Cl)c2)=NN(c2ccccc2)[C@H]1C(=O)N1CCOC1=O | inactive
31 | COc1cccc(C2Oc3ccccc3C3CC(c4cccs4)=NN32)c1 (centres undefined) | inactive
32 | CNc1ccc(Br)cc(C(=O)/C=C/c2cc(OC)ccc2OC)c1=O | 39.8 µM (active)
33 | CCCCCc1c(-c2ccccc2F)ncn1CCc1ccccc1OC | 28.2 µM (active)
34 | O=C(COC(=O)c1ccc(Cl)nc1)Nc1ncc(Cl)cc1Cl | inactive
35 | N=C(Cc1ccc(Cl)cc1)NOC(=O)c1cccc2ccccc12 | 39.8 µM (active)
36 | O=[N+]([O-])c1cccc(Nc2c3ccccc3nc3ccccc23)c1 | inactive
37 | Cc1cccn2c(=O)c3cc(C(=O)NC4CCCC4)c(=N)n(CCc4ccccc4)c3nc12 | inactive
38 | Cc1cc2[nH]c3c4ccccc4nc(C)c3c2cc1C | 28.2 µM (active)
39 | O=C(NCC1CCCCC1)C1(CC2CC(c3cccc(Br)c3)=NO2)CCNCC1 (centres undefined) | 35.5 µM (active)
40 | O=C(CCc1ccccc1)NC(=S)Nc1ccccc1Br | inactive
41 | Cc1ccsc1C(=O)OCC(=O)Nc1cccc(F)c1 | inactive
42 | COc1ccccc1Nc1c2ccccc2nc2ccccc12 | inactive
43 | CC(=O)Cc1cc(O)c2ccccc2c1OC(=O)c1ccccc1 | inactive
44 | COc1ccc(C2=NN(c3ccccc3)C(c3cn(CCC(=O)O)nc3-c3ccccc3)C2)cc1 (centres undefined) | inactive
45 | CCN(CC)c1ccc2cc(C(N)=O)/c(=N\NC(=O)c3ccncc3)oc2c1 | inactive
46 | COc1ccc(CNC(=O)CNS(=O)(=O)c2cccs2)cc1 | inactive

Row | SMILES | Potency
47 | O=[N+]([O-])c1ccc(Cl)cc1N/N=C/c1ccncc1 | inactive
48 | CCCCC[C@@H](C)N1C[C@@H](COCc2ccccc2)Oc2cc(N3CC[C@H](N(C)C)C3)ccc2S1(=O)=O | 31.6 µM (active)
49 | Cc1ccc(NC(=O)Cc2ccc(Cl)cc2)nc1 | inactive
50 | COc1ccc(CCn2c(=S)[nH]c3cc(C(=O)NCc4ccco4)ccc3c2=O)cc1OC | 28.2 µM (active)
51 | CCN1CCCC(OC(=O)c2cc(-c3ccc(C)cc3)nc3ccccc23)C1 (centres undefined) | inactive
52 | O=C(NCCCN1CCN(c2ccc(F)cc2)CC1)c1ccc2nc(Cc3ccccc3)oc2c1 | 20 µM (active)
53 | COc1ccc(S(=O)(=O)Nc2ccc(-n3cccc3)cc2)cc1 | inactive
54 | O=C1c2cccc3c([N+](=O)[O-])ccc(c23)C(=O)N1Cc1cccnc1 | inactive
55 | COc1ccc(CNc2cc(C)nc3ccc(OC)cc23)cc1 | inactive
56 | CCOC(=O)Cc1cnc(NC(=O)CSc2nc(C)c(CC)c(O)n2)s1 | inactive
57 | COc1cc(/C=C/c2sc3ccccc3[n+]2CCCS(=O)(=O)[O-])ccc1O | 18.9 µM (active)
58 | Cc1ccc(S(=O)(=O)N(CCCO)CC(O)CON=C2c3ccccc3-c3ccccc32)cc1 (centres undefined) | 20 µM (active)
59 | CCCN(CC(=O)Nc1ccccc1C)C(=O)c1ccc(N2CCCC2=O)cc1 | inactive
60 | C=CCc1ccc(O)c(-c2ccc(O)c(CC=C)c2)c1 | 28.2 µM (active)
61 | CCCOc1ccc(N2CC(C(=O)NCCc3ccc(OC)c(OC)c3)CC2=O)cc1 (centres undefined) | inactive
62 | CC(=O)Nc1cccc(NC(=O)CSc2ncc(C(=O)Nc3ccccc3)c(=O)n2C)c1 | 39.8 µM (active)
63 | O=C(COc1ccccc1C(=O)NCc1ccncc1)Nc1ccc(Br)cc1 | inactive
64 | COC(=O)c1cc(-c2ccc(Br)cc2)c2c(=O)n(C)c(=O)n(C)c2n1 | inactive
65 | CN(C)CCN=c1cc(-c2ccccc2)oc2ccc(Cl)cc12 | inactive
66 | O=C(CN(C(=O)c1ccccc1Cl)C1CCCCC1)Nc1ccc(Cl)c([N+](=O)[O-])c1 | 35.5 µM (active)
67 | C/C(=N\NC(=S)Nc1cccc(C)c1)c1cc2ccccc2o1 | inactive
68 | CCOc1ccc(NC(=O)c2cn(CC(C)C)c(=O)c3c2c2ccccc2n3C)cc1 | 17.8 µM (active)
69 | O=c1c2cc(N3CCOCC3)ccc2[nH]c(=S)n1CCc1ccccc1 | inactive
